Inconclusive results are not listed. Calls of active or inactive are those of the source. Unless noted, the call rests on the fitted dose curve; in most records, active means well fitted curve in the direction sought with a large enough effect; inconclusive means small, poorly fitted or top-dose-only effect, or another doubt; inactive means no such curve, though single readings can be large; an effect the other way counts as inactive or inconclusive.
Tests used:
[1] = molecular target: Glucocorticoid receptor (Homo sapiens) (UniProt P04150); test: GR-GFP Redistribution (AID 450;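 active means compounds whose dose series gives a full or clear partial fitted curve of increased nuclear translocation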; further: potency means the concentration at half of the fitted maximal effect); conditions: U2OS GR-GFP nuclear translocation, laser cytometry, 2 h
Chain of Glucocorticoid receptor (Homo sapiens) (P04150 whole entry, looked up, the tested form may be a part): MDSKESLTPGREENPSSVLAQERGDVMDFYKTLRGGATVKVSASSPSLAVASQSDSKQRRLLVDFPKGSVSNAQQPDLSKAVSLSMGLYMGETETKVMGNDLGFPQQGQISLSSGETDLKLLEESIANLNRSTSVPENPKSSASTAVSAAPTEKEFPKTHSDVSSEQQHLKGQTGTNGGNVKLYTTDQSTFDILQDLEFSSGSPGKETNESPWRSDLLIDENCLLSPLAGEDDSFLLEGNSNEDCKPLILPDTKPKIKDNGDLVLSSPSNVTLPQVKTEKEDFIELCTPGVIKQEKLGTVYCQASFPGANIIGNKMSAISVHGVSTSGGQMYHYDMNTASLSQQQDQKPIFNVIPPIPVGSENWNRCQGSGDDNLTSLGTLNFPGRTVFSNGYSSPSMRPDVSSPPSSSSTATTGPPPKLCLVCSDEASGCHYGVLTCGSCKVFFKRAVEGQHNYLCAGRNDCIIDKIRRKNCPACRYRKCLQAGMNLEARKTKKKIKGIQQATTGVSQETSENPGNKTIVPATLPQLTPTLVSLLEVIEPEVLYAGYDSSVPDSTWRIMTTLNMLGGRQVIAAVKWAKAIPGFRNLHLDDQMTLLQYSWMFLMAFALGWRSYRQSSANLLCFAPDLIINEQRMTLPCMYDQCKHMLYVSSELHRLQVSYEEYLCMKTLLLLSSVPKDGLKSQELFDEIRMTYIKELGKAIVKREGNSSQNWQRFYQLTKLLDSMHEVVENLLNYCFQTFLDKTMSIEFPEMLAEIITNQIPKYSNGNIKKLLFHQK

[2] = molecular target: Glucocorticoid receptor (Homo sapiens) (UniProt P04150); test: GR-EFC Redistribution (AID 451; calls by dose curve; further: potency means the concentration at half of the fitted maximal effect); conditions: CHO-K1 GR-EFC translocation, beta-gal luminescence, 2 h
In short: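 Translocation of GR-ED fusion to nuclear EA restores b-gal, read by luminescence after 1 h room-temperature detection. Engineered CHO-K1 biosensor cells, 1,000/well, exposed 2 h at 37 C to titrations up to 46 uM final.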

[3] = molecular target: DNA dC->dU-editing enzyme APOBEC-3G (Homo sapiens) (UniProt Q9HC16); test: qHTS for inhibitors of Vif-A3G interactions: Validation (AID 588379); conditions: Vif-A3G protein interaction assay; series mostly up to 46.1 µM; further: 0% is about no effect
Chain of DNA dC->dU-editing enzyme APOBEC-3G (Homo sapiens) (Q9HC16 whole entry, looked up): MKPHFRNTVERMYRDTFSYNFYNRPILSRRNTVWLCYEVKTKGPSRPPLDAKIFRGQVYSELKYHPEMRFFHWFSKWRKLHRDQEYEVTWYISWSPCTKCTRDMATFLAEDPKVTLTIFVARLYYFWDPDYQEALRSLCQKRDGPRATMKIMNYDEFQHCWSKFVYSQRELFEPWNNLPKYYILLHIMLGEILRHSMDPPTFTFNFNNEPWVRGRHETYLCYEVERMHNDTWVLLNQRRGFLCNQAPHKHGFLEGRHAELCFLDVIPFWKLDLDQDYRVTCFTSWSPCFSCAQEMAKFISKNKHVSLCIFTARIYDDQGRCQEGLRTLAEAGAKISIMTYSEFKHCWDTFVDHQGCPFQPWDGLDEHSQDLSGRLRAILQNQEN
In short: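 HeLa cells stably expressing Vif and A3G-eYFP, 700 cells/well, incubated overnight at 37 deg C, then exposed to compound overnight at 37 deg C. Inhibition of Vif-mediated degradation read as increased yellow fluorescence (Ex 488/Em 500-530) by laser-scanning cytometry.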

[4] = Confirmatory qHTS for small molecule stabilizers of the endoplasmic reticulum resident proteome: Secreted ER Calcium Modulated Protein (SERCaMP) assay (AID 1508628); conditions: SERCaMP secreted luciferase ER calcium/proteostasis reporter; series mostly up to 76.3 µM; further: potency means the concentration at half of the fitted maximal effect; nearly all actives have a fitted effect of over 40% in size
In short: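 SH-SY5Y cells stably expressing GLuc-SERCaMP, treated 16 h with compound (primary 1.53, 7.67, 38.3 uM; confirmation 11 concentrations, up to 76.6 uM), then 100 nM thapsigargin for 4 h. Secreted Gaussia luciferase in medium read by coelenterazine luminescence.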

[5] = molecular target: Rap guanine nucleotide exchange factor 3 (Homo sapiens) (UniProt O95398); test: Confirmatory qHTS for antagonist of cAMP-regulated guanine nucleotide exchange factor 3 (EPAC1) (AID 1645880); conditions: EPAC1 Rap1B-BODIPY-GDP exchange, fluorescence; series mostly up to 115 µM;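 further: plate controls were DMSO only for no effect and full effect of the ATA control for full effect; nearly all actives have a fitted effect of over 55% in size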
Chain of Rap guanine nucleotide exchange factor 3 (Homo sapiens) (O95398 whole entry, looked up): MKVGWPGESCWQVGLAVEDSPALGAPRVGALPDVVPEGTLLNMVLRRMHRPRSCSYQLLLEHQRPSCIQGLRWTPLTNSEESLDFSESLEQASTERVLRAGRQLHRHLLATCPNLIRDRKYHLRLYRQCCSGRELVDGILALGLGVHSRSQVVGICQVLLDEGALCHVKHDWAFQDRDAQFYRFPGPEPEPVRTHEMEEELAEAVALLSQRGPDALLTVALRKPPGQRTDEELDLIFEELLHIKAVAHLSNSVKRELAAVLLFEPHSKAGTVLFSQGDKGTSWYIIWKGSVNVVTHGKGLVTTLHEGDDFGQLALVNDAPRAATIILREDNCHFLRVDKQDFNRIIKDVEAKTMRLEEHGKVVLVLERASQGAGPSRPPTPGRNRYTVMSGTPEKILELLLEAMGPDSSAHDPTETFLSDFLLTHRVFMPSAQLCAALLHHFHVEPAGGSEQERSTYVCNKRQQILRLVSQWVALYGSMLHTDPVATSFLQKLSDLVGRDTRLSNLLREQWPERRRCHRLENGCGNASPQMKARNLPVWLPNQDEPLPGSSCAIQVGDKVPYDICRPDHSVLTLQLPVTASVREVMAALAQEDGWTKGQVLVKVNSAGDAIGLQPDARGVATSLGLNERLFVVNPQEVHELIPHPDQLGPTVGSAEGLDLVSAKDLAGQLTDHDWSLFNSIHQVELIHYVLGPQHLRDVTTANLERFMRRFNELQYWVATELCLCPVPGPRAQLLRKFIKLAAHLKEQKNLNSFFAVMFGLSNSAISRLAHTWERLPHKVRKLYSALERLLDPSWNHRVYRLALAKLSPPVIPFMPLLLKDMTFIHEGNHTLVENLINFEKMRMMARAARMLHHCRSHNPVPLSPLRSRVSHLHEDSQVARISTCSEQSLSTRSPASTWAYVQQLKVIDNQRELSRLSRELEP
In short: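 Nucleotide exchange uses 100 nM EPAC1, 250 nM RAP1B-BODIPY-GDP and 50 uM GDP, with compounds in a concentration-titration series. After 5 min at room temperature, fluorescence (480 nm ex/540 nm em) is read every 5 min for 30 min. Data are normalized to control ATA and DMSO.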

[6] = molecular target: Rap guanine nucleotide exchange factor 3 (Homo sapiens) (UniProt O95398); test: Confirmatory qHTS for agonist of cAMP-regulated guanine nucleotide exchange factor 3 (EPAC1) (AID 1645881); conditions: EPAC1 Rap1B BODIPY-GDP exchange fluorescence, 100% = cAMP control response; series mostly up to 154 µM;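 further: EPAC1 catalysed release of BODIPY-GDP from Rap1B seen as fluorescence loss; nearly all actives have a fitted effect of over 75% in size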
[7] = molecular target: Rap guanine nucleotide exchange factor 4 (Homo sapiens) (UniProt Q8WZA2); test: Confirmatory qHTS for agonist of cAMP-regulated guanine nucleotide exchange factor 4 (EPAC2) (AID 1645884); conditions: EPAC2 GEF activity, Rap1B-BODIPY-GDP fluorescence, percent relative to cAMP agonist control; series mostly up to 154 µM;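 further: nucleotide exchange releases bodipy-GDP from Rap1 and this lowers its fluorescence; on the % scale 0 is the no-effect control and ±100 the full control effect; nearly all actives have a fitted effect of over 65% in size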
Chain of Rap guanine nucleotide exchange factor 4 (Homo sapiens) (Q8WZA2 whole entry, looked up): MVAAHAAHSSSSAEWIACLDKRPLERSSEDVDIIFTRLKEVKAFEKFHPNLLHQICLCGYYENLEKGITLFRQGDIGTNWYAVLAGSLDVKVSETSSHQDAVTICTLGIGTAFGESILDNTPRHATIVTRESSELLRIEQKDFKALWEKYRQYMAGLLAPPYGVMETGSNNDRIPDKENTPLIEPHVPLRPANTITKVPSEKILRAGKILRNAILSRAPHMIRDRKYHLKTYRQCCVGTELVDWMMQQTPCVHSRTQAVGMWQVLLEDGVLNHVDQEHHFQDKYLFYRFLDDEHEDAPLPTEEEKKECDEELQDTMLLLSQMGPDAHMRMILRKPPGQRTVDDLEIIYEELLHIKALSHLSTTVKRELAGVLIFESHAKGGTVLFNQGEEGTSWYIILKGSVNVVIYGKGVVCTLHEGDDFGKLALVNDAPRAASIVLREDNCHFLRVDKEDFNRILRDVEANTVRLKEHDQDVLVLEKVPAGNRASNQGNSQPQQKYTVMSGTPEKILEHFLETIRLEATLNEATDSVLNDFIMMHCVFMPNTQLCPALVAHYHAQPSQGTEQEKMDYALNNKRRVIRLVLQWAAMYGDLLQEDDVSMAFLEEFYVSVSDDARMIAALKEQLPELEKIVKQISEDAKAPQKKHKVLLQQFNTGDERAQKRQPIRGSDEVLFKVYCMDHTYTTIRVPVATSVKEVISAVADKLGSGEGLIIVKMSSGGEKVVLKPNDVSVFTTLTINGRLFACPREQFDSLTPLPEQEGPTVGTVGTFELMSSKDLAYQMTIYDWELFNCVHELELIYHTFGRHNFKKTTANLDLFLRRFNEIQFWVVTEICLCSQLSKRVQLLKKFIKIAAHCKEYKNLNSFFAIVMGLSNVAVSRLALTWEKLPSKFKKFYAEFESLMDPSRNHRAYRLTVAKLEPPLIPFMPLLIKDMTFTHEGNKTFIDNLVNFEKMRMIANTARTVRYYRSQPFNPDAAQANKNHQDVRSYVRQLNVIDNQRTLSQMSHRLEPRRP

[8] = molecular target: Mitogen-activated protein kinase 10 (Mus musculus) (UniProt Q61831); test: JNK3 AlphaScreen Assay (AID 530; active means well fitted curve in either direction with a large enough effect, not every such curve was filed as active;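 further: kinase came from lysate of stimulated human HepG2 cells; signal reports phosphorylation of biotinylated GST-cJun 1-79 at Ser73 with 10 µM ATP; on the % scale 0 is the no-effect control and ±100 the full control effect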); conditions: JNK3 lysate, c-Jun phosphorylation; series mostly up to 57.1 µM
In short: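 Compound titrations were preincubated 15 minutes at room temperature with substrate, antibody and pre-activated JNK3-containing HepG2 lysate. Reactions were started with 10 uM ATP and stopped with EDTA-containing bead buffer for AlphaScreen detection.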

[9] = molecular target: Cytochrome P450 2D6 (Homo sapiens) (UniProt P10635); test: qHTS Assay for Inhibitors and Substrates of Cytochrome P450 2D6 (AID 891); conditions: recombinant CYP2D6, luciferin-ME EGE luminescence; series mostly up to 57.1 µM; further: potency means the concentration at half of the fitted maximal effect; nearly all actives have a fitted effect of over 60% in size
Chain of Cytochrome P450 2D6 (Homo sapiens) (P10635 whole entry, looked up): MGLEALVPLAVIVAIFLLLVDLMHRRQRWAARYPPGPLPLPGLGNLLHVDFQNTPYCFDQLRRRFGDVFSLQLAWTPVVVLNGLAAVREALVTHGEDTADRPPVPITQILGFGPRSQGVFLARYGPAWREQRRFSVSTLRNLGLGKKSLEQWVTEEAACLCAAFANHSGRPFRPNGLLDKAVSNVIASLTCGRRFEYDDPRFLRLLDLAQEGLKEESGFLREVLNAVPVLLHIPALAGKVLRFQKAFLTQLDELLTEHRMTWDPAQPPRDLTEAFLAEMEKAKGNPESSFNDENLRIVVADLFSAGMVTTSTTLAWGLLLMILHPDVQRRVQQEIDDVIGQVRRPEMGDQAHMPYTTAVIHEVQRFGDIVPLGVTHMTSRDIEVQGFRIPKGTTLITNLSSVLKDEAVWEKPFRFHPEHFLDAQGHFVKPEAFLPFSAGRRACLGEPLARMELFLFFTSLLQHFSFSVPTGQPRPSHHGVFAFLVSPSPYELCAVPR
In short: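 Human CYP2D6 (5 nM) with 30 uM Luciferin-ME EGE (at Km) in 100 mM KPO4, compound preincubated 10 min, then NADPH regeneration system for 60 min at room temperature. Luciferin read by luminescence; normalized to 1.43 uM quinidine.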

[10] = molecular target: Cytochrome P450 2C19 (Homo sapiens) (UniProt P33261); test: qHTS Assay for Inhibitors and Substrates of Cytochrome P450 2C19 (AID 899); conditions: recombinant CYP2C19, luciferin-H EGE luminescence; series mostly up to 57.1 µM; further: potency means the concentration at half of the fitted maximal effect; nearly all actives have a fitted effect of over 60% in size
Chain of Cytochrome P450 2C19 (Homo sapiens) (P33261 whole entry, looked up): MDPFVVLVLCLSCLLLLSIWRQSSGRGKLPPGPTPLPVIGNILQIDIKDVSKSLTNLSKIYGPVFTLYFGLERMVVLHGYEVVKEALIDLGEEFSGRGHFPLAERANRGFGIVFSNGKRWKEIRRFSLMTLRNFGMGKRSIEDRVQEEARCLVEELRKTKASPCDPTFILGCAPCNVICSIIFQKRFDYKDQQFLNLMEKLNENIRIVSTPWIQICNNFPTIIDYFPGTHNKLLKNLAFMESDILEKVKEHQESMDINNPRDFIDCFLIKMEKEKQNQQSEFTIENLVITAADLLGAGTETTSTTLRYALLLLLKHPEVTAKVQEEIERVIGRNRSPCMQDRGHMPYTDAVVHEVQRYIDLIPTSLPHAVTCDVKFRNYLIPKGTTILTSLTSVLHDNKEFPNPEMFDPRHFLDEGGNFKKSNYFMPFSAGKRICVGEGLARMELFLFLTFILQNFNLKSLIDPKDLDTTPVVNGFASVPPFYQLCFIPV
In short: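 5nM enzyme + 10uM Luciferin-H EGE (=KM), 50mM KPO4; cpd pin-transferred, 10 min 37C; NADPH regen, 60 min 37C; stopped w/ luciferin detection reagent, 20 min; luminescence. Normalized to 57uM ketoconazole (AC100).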

[11] = qHTS Assay for Lipid Storage Modulators (AID 1519; calls by dose curve; on activity change, negative = inhibition: on the % scale 0 is the no-effect control and ±100 the full control effect); conditions: Drosophila S3 cells, BODIPY lipid droplet/cell ratio, laser cytometry, cells loaded with oleic acid
In short: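 Cells seeded at 5,000 per well were treated with compounds over a concentration series and loaded with oleic acid (400 uM, as added). Lipid droplet fluorescence (488 nm excitation, 500-530 nm channel) was read by laser-scanning cytometry and normalized to 20 uM Triacsin C.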

[12] = molecular target: Ubiquitin carboxyl-terminal hydrolase 1 (Homo sapiens) (UniProt O94782); test: Inhibitors of USP1/UAF1: Pilot qHTS (AID 504865); conditions: purified USP1/UAF1, Ub-rhodamine cleavage fluorescence; series mostly up to 114 µM;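 further: rhodamine fluorescence freed from ubiquitin-rhodamine substrate followed over time; top concentration of the series differs between compounds; on the % scale 0 is the no-effect control and ±100 the full control effect; nearly all actives have a fitted effect of over 35% in size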
Chain of Ubiquitin carboxyl-terminal hydrolase 1 (Homo sapiens) (O94782 whole entry, looked up): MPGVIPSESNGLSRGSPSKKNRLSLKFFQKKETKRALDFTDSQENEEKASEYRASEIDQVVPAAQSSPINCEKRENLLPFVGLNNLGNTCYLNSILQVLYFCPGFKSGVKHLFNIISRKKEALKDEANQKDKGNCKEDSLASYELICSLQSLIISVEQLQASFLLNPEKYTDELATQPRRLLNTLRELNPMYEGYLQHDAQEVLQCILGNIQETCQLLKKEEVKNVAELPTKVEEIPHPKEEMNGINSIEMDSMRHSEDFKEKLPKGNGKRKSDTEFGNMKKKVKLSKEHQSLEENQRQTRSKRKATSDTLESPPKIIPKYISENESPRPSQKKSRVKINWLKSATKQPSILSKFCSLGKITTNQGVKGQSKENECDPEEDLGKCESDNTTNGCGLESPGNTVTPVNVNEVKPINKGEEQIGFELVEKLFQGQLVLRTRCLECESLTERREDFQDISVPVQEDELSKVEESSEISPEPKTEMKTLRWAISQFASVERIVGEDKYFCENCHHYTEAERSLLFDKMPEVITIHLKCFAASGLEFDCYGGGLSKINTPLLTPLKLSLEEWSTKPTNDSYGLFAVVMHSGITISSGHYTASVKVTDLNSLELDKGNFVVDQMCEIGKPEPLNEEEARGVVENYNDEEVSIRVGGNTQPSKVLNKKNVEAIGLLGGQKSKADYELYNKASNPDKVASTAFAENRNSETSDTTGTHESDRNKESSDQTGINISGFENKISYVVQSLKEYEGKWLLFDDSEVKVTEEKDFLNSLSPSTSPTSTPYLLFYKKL
In short: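 Enzyme-free wells gave the negative control, while test wells held 1nM USP1/UAF1 preincubated with compound for 15 min at room temperature. Ub-Rho at 150nM final started the reaction, and fluorescence at 480/540 nm was recorded kinetically.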

[13] = Counterscreen qHTS for small molecule stabilizers of the endoplasmic reticulum resident proteome: GLuc-NoTag assay (AID 1508627); conditions: Gaussia luciferase NoTag secretion counterscreen, luminescence, thapsigargin 100 nM for final 4 h; series mostly up to 76.4 µM;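 further: SH-SY5Y cells given compound then 100 nM thapsigargin to empty ER calcium; 0% = thapsigargin alone and -100% = DMSO vehicle control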
In short: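 Luminescence of Gaussia luciferase secreted into the medium (coelenterazine, 0.07x final, unlysed cells) was the read-out. Human SH-SY5Y neuroblastoma cells constitutively secreting untagged GLuc received compound for 19 h, then 100 nM thapsigargin for 4 h.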

[14] = Cell Viability qHTS for small molecule stabilizers of the endoplasmic reticulum resident proteome (AID 1508629); conditions: cell viability counter-screen, 100 nM thapsigargin for final 4 h;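 further: human SH-SY5Y neuroblastoma cells carrying the GLuc-SERCaMP reporter; compound exposure about 46 h in total before the viability read; on the % scale 0 is the no-effect control and ±100 the full control effect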

CC(C)(O)[C@H]1O[C@@H]2CC[C@]3(C)[C@@]4(C)c5[nH]c6ccccc6c5C[C@@H]4CC[C@]3(O)C2=CC1=O
inactive: Potency [2] > 46 µM | Potency [3] | Potency [5] | outcome [6] | outcome [7]
active: Potency [1] 6.76e-05 µM | Potency [4] 20 µM

CC[C@H](Oc1ccc(Cl)cc1)C(=O)OC1C[C@H]2CC[C@@H](C1)N2C (some centres undefined)
inactive: Potency [1] > 46 µM | Potency [2] > 46 µM | outcome [8] | activity change, negative = inhibition ([11]; at 57.5 µM (top of the series)) -0.561% | Potency [12] | Potency [3] | Potency [13] | max response [14] 3.6%
16.1%: max response ([11]; measured here: cell count channel max response)
active: Potency [9] 0.0063 µM | Potency [10] 0.0158 µM
28.8%: max response ([11]; measured here: lipid channel max response)
